Assay outcomes (PubChem BioAssay)
The list is not random: actives were taken first. Their share in the collection is about 5.4%.
ALR H2O2 inh: blocks human ALR sulfhydryl oxidase activity | purified ALR, DTT oxidation, H2O2 HRP-luminol luminescence | inhibition, % (no concentration beside the values) | 3.8% of 290,000 active;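 active = mean replicate inhibition above about 79%, with every replicate also reaching it, limit read from the data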
A3A deaminase: blocks human APOBEC3A ssDNA deamination; 0.41% of 330,000 active; inhibition, % at 20 µM; recombinant A3A, FAM/TAMRA ssDNA deamination fluorescence; AID 493011;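 active = at least 40% inhibition at 20 µM here, with at most 30% in a related deaminase screen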;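 note: plate controls were A3A with DMSO for no effect and wells lacking A3A enzyme for full effect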
Target sequence (P31941 whole entry, looked up): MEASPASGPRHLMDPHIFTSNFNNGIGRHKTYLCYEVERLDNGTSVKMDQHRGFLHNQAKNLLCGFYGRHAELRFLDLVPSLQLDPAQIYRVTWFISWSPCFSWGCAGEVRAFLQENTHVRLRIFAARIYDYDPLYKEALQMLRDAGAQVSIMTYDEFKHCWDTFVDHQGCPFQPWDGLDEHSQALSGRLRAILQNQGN
aDG glyco up: increases alpha dystroglycan glycosylation. Pro5-aDG cells, alpha-DG glycosylation AlphaScreen (IIH6); 0% Pro5, 100% B10-LARGE cell signal. activation, % at 10 µM. 0.22% of 360,000 active;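 active = activation of at least 8% versus controls, or a plate z-score of at least 8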;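 note: Pro5 are CHO cells carrying HIG-tagged alpha-DG that lacks glycosylation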
PHOSPHO1 block: inhibitors of human PHOSPHO1 phosphatase; 1.1% of 290,000 active; AID 1565; recombinant PHOSPHO1, absorbance phosphatase assay; inhibition, % at 13.3 µM; in the data active = inhibition above about 60%
A3G deaminase: blocks human APOBEC3G single-stranded DNA deamination | 0.28% of 330,000 active | AID 493012 | Q9HC16 | recombinant A3G, ssDNA deamination FAM/TAMRA fluorescence | inhibition, % at 20 µM;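 active = inhibition of at least 40% at 20 µM, with no more than 30% in the related APOBEC3A deaminase screen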;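 note: plate controls were DMSO wells with A3G for no effect and wells lacking A3G enzyme for full effect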
Target sequence (Q9HC16 whole entry, looked up): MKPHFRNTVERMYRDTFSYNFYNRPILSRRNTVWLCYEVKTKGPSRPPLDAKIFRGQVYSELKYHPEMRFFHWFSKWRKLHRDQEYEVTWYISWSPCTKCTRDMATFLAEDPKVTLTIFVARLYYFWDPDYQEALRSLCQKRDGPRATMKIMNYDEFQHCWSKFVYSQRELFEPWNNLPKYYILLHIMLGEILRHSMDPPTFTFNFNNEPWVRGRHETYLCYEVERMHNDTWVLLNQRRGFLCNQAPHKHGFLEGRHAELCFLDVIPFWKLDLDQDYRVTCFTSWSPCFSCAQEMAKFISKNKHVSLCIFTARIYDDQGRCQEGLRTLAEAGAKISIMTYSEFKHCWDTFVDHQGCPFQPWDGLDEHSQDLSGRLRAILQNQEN
rCAG binder: r(CAG) repeat RNA binding; inhibition, % at 3 µM; 1.3% of 370,000 active; AID 651821; TO-PRO-1 dye displacement fluorescence;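 active = inhibition above the plate cutoff, the mean of all test compounds on that plate plus 3 SD, cut at about 35% in these data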;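 note: 0% = DMSO alone and 100% = 100 µM mitoxantrone as full dye displacement; higher means more dye released from RNA so lower well fluorescence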
The depositor's hits bear a star; ? = inconclusive; . = no result given.

SMILES	ALR H2O2 inh	A3A deaminase	aDG glyco up	PHOSPHO1 block	A3G deaminase	rCAG binder
Cc1ccc2nc(CN(C)C(=O)[C@H]3O[C@@H](n4cnc(C(N)=O)n4)[C@H](O)[C@@H]3O)[nH]c2c1	.	.	.	.	.	-2.4
CCOC(=O)C(=O)Nc1nc(-c2ccc3c(c2)CCN3C(=O)C2CC2)c(C)s1	99.1*	0.2	0.0	31.9	-5.4	8.4
CC(=O)Nc1ccc(NC(=O)CSc2cn(CC(=O)N3CCOCC3)c3ccccc23)cc1	98.9*	-2.1	-0.1	22.2	-1.5	4.3
O=C1N/C(=N/O)S/C1=C/c1cccc([N+](=O)[O-])c1	8.3	-1.5	-0.1	-11.2	-7.3	0.2
Cc1c(NC(=O)/C(C#N)=C/c2ccc(-c3ccccc3Cl)o2)c(=O)n(-c2ccccc2)n1C	87.8*	6.1	0.7	-9.4	-2.3	6.6
CCn1nc(C)cc1C(=O)N1CCCC(Nc2ccc(F)c(F)c2)C1 (configuration not stated)	13.6	-4.4	-0.3	19.2	-7.0	-7.0
Cc1cccc(NC(=O)Nc2c(C)n(C)n(-c3ccccc3)c2=O)c1	-12.4	-4.8	0.2	.	-12.0	-2.3
Cc1ccc2nc(-c3cccc(Br)c3)c(Cc3ccsc3)n2c1	.	.	.	.	.	11.1
CN(CCc1ccccn1)C(=O)CCC1CCCN(C(=O)c2ccsc2)C1 (configuration not stated)	-3.8	-2.2	0.6	61.1*	-3.8	-8.8
COc1ccc(/C=C/C(=O)c2ccc(C(=O)/C=C/c3ccc(OC)c(OC)c3)cc2)cc1OC	.	-1.2	-0.4	22.9	-8.9	17.1
CCn1c(C)nc2cc(C(=O)NNS(=O)(=O)c3ccc(C)c(C)c3)ccc21	81.0*	-0.9	0.0	16.2	-3.3	.
O=C(CCN1C(=O)C2C3C=CC(C3)C2C1=O)N1CCN(c2ccc(F)cc2)CC1 (configuration not stated)	97.3*	-2.5	0.5	-31.3	-3.8	-5.6
CC(C)(C)S(=O)(=O)N1Cc2cc(CO)ccc2[C@H]1CCO	.	.	.	.	.	13.4
COc1ccc(OCC(=O)Nc2ccc3c(c2)nc(CCN2CCN(C)CC2)n3C)cc1	-3.0	2.6	0.1	70.1*	5.0	-6.7
Cc1ccc(C(=O)CSc2n[nH]c(-c3ccco3)n2)cc1C	97.4*	-1.0	-0.3	-31.3	3.1	5.5
CCOC(=O)/C(=C\Nc1cccc(OCc2ccccc2)c1)NC(=O)c1ccccc1	.	.	.	.	.	3.9
Cc1cc(Nc2ccc(N3CCC(C)CC3)cc2)n2ncnc2n1	90.2*	-3.1	0.3	10.5	-2.4	-5.0
COC(=O)C1=C(C)N(Cc2ccccc2C(F)(F)F)C(=NCc2ccc(C(F)(F)F)cc2)NC1CCc1ccccc1 (configuration not stated)	.	.	.	.	.	2.0
O=C(CCCc1nc2ccccc2s1)Nc1nccs1	-6.8	12.0	0.1	92.3*	-0.5	3.9
Cc1cc(N=Nc2ccccc2C(=O)O)c(C)c(C)c1O	80.6*	11.2	0.1	19.7	8.2	49.7*
O=C(CSCc1ccc(F)cc1)N1CCN(c2ccccc2)CC1	54.7	1.4	0.0	18.3	-2.7	-4.9
CCCc1cc(=O)oc2cc(C)cc(OCC(=O)NC3CCN(Cc4ccccc4)CC3)c12	-0.5	-4.1	-0.2	22.4	-7.9	-4.8
C/C(=N\Nc1ccc([N+](=O)[O-])cc1)c1ccc(O)cc1	99.4*	1.7	0.6	32.0	3.8	14.3
Cc1occc1-c1nnc(SCC(N)=O)o1	-4.8	-0.6	0.4	34.2	-1.3	-3.2
Cc1c(N=C2NN=C(c3ccc(Cl)cc3)CS2)c(=O)n(-c2ccccc2)n1C	97.4*	-4.2	-0.2	30.3	18.4	5.5
SMILES	ALR H2O2 inh	A3A deaminase	aDG glyco up	PHOSPHO1 block	A3G deaminase	rCAG binder
Cc1ccc(-c2[nH]nc(N)c2N=Nc2ccccc2C)cc1	-0.6	5.1	-0.5	35.4	-0.7	32.4
C[C@H]1CNCCN1c1ccc(N2CCS(=O)(=O)CC2)c(C#N)c1	.	.	.	.	.	3.9
Cc1ccnc(Nc2nc(-c3ccc(O)c(O)c3)cs2)c1	98.3*	-5.1	-0.3	14.1	6.6	33.5
O=C1OCC(CO)(CO)N=C1NNc1ccccc1Cl	99.4*	-4.7	0.0	82.0*	-9.6	3.2
O=C(CCNC(=O)c1ccc([N+](=O)[O-])cc1)NCCc1ccc(Cl)cc1	-0.9	20.2	0.0	15.0	5.3	-1.0
CCc1nnc(NC(=O)CSc2ncc(-c3ccccc3)[nH]2)s1	99.2*	5.0	-0.2	40.3	4.7	.
Brc1cccc(-c2nnc3sc(CNCc4ccco4)cn23)c1	.	-3.3	0.0	82.8*	-4.8	11.1
Cc1ccc(NCc2nnc(SCC(=O)NCc3ccco3)n2CC2CCCO2)c(C)c1 (configuration not stated)	71.6	2.8	0.4	-3.7	0.5	-9.3
COP(=O)(CC(=O)O)C(CC(C)C)NC(=O)OCc1ccccc1 (configuration not stated)	.	.	.	.	.	3.8
C=C(C)c1cccc(C(C)(C)NC(=O)NCc2ccncc2)c1	2.6	-0.9	-0.1	65.6*	-6.4	-0.3
CCCC(=O)Nc1ccc2c(c1)C(=O)N(C)[C@H]1CC[C@@H](CC(=O)OC)O[C@@H]1CO2	.	.	.	.	.	-0.2
Cn1c(=O)c2[nH]c(NN=Cc3ccc(F)cc3)nc2n(C)c1=O	.	.	-0.4	.	.	3.4
COC(=O)C1CN(Cc2ccccc2)CCS(=O)(=O)N1Cc1ccc(C)cc1 (configuration not stated)	.	.	.	.	.	2.6
CCc1nnc(NC(=O)CSc2nnc(COc3cccc(C)c3)o2)s1	15.3	1.9	-0.3	87.5*	0.5	8.0
COC(=O)C1=C(C)N(Cc2ccc(C(F)(F)F)cc2)C(=NCc2cc(OC)c(OC)c(OC)c2)NC1c1cccc(Cl)c1 (configuration not stated)	.	.	.	.	.	4.2
Cc1cc(C)c(O)c(-c2cc(C(=O)Nc3c(C)n(C)n(-c4ccccc4)c3=O)[nH]n2)c1	98.6*	6.2	0.1	19.7	2.1	4.0
COCCNC(=O)c1cc(-c2ccc3c(c2)OCO3)on1	-9.0	-2.0	-0.1	68.7*	-5.3	1.6
Cc1ccc(-c2nc(CS(=O)CC(=O)NCCN3CCCCC3C)c(C)o2)cc1 (configuration not stated)	98.0*	-5.8	-0.3	36.8	-7.3	-7.8
CC(NS(=O)(=O)c1ccc2[nH]c(=O)[nH]c2c1)c1ccc(F)cc1 (configuration not stated)	.	.	0.0	.	.	-0.2
C=CCN1C(=O)[C@@H](CC(=O)NCCC(C)C)[C@]2(C(=O)OCC)CCCCC/C=C/12	.	.	.	.	.	1.9
Cc1oc(-c2ccccc2F)nc1CS(=O)CC(=O)NCc1ccc(F)cc1 (configuration not stated)	98.6*	-0.2	1.6	22.8	-0.3	1.8
O=C(Cn1cccn1)N1CCCC(Nc2ccc(F)c(F)c2)C1 (configuration not stated)	88.6*	1.8	-0.2	37.6	0.8	-0.5
Cc1sc(NC(=O)CN2CCCC2)nc1-c1ccc2c(c1)CCN2C(=O)c1cccc(F)c1	?	-4.3	2.7*	27.9	-14.9	5.7
Cc1ccc2nc(-c3cccc(S(=O)(=O)N4CCCC4)c3)cn2c1	9.5	-2.1	0.1	15.9	0.8	-1.8
COC(=O)C1=C(C)N(Cc2ccccc2C(F)(F)F)C(=NCc2ccc3c(c2)OCO3)NC1c1ccccc1 (configuration not stated)	.	.	.	.	.	5.6
COc1cccc(/C=N/NC(=O)Cn2nc(C)c([N+](=O)[O-])c2C)c1O	87.8*	-2.8	0.5	-21.4	-5.1	3.5
CC(c1n[nH]c(=S)n1-c1ccc(Cl)cc1)N(C)C (configuration not stated)	40.9	-4.1	-0.2	-14.1	-1.0	0.6
CCN(c1ccc(NC(=O)CSc2nnc3nc(C)cc(C)n23)cc1)C(C)C	98.9*	3.6	-0.2	73.3*	6.2	20.3
